Several values for one entry are separate records, joined by “and”; a condition that tells them apart may be missing. Equal values may be shown once. Results filed as inconclusive are left out. Where a call stands in place of a potency, no number is given. The source holds several records for some structures; these can differ, active in one and inactive in another. Activity calls are given as the source filed them. Unless noted, calls follow the shape of the dose curve; as a rule, active = well fitted curve in the direction sought with a large enough effect in the repeat runs; inconclusive = weak or mixed curves; inactive = no such curve, though single readings can be large; an effect the other way counts as inactive or inconclusive.
Assays:
[1] = Human pregnane X receptor (PXR) small molecule agonists, qHTS cell viability counter screen (AID 1346977); also: nearly all actives have a fitted effect of over 50% in size; also: potency is read from the fitted curve at half-maximal effect
Outline: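 PXR-Luc HepG2 cells in medium with 5% charcoal-stripped FBS were pre-incubated 5hr, then exposed to compounds for 24hr at 37C. Viability was read in the same wells by CellTiter-Fluor fluorescence, reagent added after 23hr with a 1hr incubation.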

[2] = Caspase-3/7 induction in HepG2 cells by small molecules, qHTS assay (AID 1346978); also: nearly all actives have a fitted effect of over 15% in size
Outline: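 Wild-type HepG2 cells (2,000/well) were settled 5 h at 37 C, 5% CO2, then exposed to compounds in DMSO for 17 h. Caspase-3/7 activity was read by luminescence 30 min after adding Caspase-Glo 3/7 reagent at room temperature.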

[3] = Caspase-3/7 induction in CHO-K1 cells by small molecules, qHTS cell viability counter screen (AID 1346979); also: nearly all actives have a fitted effect of over 35% in size; also: potency is read from the fitted curve at half-maximal effect
Outline: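 Wild-type CHO-K1 cells were seeded at 1,500 per well, rested 5hr at 37 C, then exposed to compounds in DMSO. After 16hr, CellTiter-Fluor reagent was added and fluorescence read 1hr later as the viability measure.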

[4] = Caspase-3/7 induction in CHO-K1 cells by small molecules, qHTS assay (AID 1346980); also: nearly all actives have a fitted effect of over 15% in size
Outline: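 Wild-type cells were seeded at 1,500 per well and settled 5 hr at 37 C, 5% CO2, then exposed to DMSO-dissolved compounds for 17 hr. Caspase-Glo 3/7 reagent was added, and luminescence was read after 30min at room temperature.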

[5] = Caspase-3/7 induction in HepG2 cells by small molecules, qHTS cell viability counter screen (AID 1346981); also: nearly all actives have a fitted effect of over 30% in size; also: potency is read from the fitted curve at half-maximal effect
Outline: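 Multiplexed with the caspase-3/7 assay: HepG2 cells, 16 hr compound treatment, CellTiter-Fluor viability detection by fluorescence.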

[6] = target: Voltage-gated inwardly rectifying potassium channel KCNH2 (Homo sapiens) (UniProt Q12809); assay: Human Ether-a-go-go-Related Gene (hERG) channel small molecule antagonists: fluorescence cell-based qHTS assay (AID 1671200); also: nearly all actives have a fitted effect of over 50% in size; also: potency is read from the fitted curve at half-maximal effect;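 as to activity change, negative = inhibition: hERG-expressing U2OS cells given a thallium stimulus after FluxOR II dye loading; series mostly up to about 77 µM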
Outline: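 U2OS cells expressing the channel were plated at 1000 cells/well, incubated overnight at 37 C, then loaded with FluxOR II thallium-sensitive dye for 1 h at room temperature in the dark, with a further 10 min at room temperature before stimulation.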

[7] = target: Nuclear receptor subfamily 1 group I member 2 (Homo sapiens) (UniProt O75469); assay: Human pregnane X receptor (PXR) small molecule agonists, qHTS assay (AID 1346982); also: nearly all actives have a fitted effect of over 35% in size; also: potency is read from the fitted curve at half-maximal effect
Outline: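 We seeded PXR-Luc HepG2 cells in assay medium containing 5% charcoal-stripped FBS, added compounds 5 hr later, incubated 24 hr, and read luminescence with ONE-Glo reagent.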

[8] = target: Acetylcholinesterase (Homo sapiens) (UniProt P22303); assay: Acetylcholinesterase (AChE) small molecule antagonists: colormetric cell-based qHTS assay (AID 1347395; calls by dose curve; also: nearly all actives have a fitted effect of over 30% in size; also: potency is read from the fitted curve at half-maximal effect)
Outline: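 SH-SY5Y cells, plated overnight at 37 C, were exposed to compounds for 30 min at 37 C and 5% CO2. Acetylthiocholine plus DTNB was then added, and thiocholine from endogenous AChE was quantified colorimetrically after 90 min at 37 C.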

[9] = target: Acetylcholinesterase (Homo sapiens) (UniProt P22303); assay: Acetylcholinesterase (AChE) small molecule antagonists: enzyme-based qHTS assay (AID 1347397; calls by dose curve; also: nearly all actives have a fitted effect of over 55% in size; also: potency is read from the fitted curve at half-maximal effect); settings: Potency: AChE enzyme activity inhibition
Outline: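 Recombinant human AChE, dispensed at 50 mU/mL, was preincubated with Tox21 10K compounds or DMSO vehicle for 30 min at room temperature. DTNB plus acetylthiocholine was then added, and thiocholine was measured colorimetrically after a further 10 min.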

[10] = target: Acetylcholinesterase (Homo sapiens) (UniProt P22303); assay: Acetylcholinesterase (AChE) small molecule antagonists: enzyme-based qHTS assay with human liver microsomes (AID 1347399; calls by dose curve; also: nearly all actives have a fitted effect of over 60% in size; also: potency is read from the fitted curve at half-maximal effect); settings: Potency: qHTS inhibition
Outline: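 Recombinant human AChE (50 mU/mL in the enzyme mix) and human liver microsomes (0.25 mg/mL final) were preincubated with compound and NADPH (0.25 mg/mL final) for 30 min at 37 C. Acetylthiocholine/DTNB was then added; thiocholine was read colorimetrically after 10 min at room temperature.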

[11] = target: Cytochrome P450 2D6 (Homo sapiens) (UniProt P10635); assay: Cytochrome P450 Family 2 Subfamily D Member 6 (CYP2D6) small molecule antagonists: luciferase reporter qHTS assay (AID 1671196); also: nearly all actives have a fitted effect of over 50% in size; also: potency is read from the fitted curve at half-maximal effect; as to activity change, negative = inhibition: series mostly up to about 120 µM
Outline: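 Luminescence (RLU), read 20 min after detection reagent, indicated CYP2D6 conversion of proluciferin to luciferin during a 1 h NADPH-dependent reaction at room temperature.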

[12] = target: Cytochrome P450 2C19 (Homo sapiens) (UniProt P33261); assay: Cytochrome P450 Family 2 Subfamily C Member 19 (CYP2C19) small molecule antagonists: luciferase reporter qHTS assay (AID 1671197); also: nearly all actives have a fitted effect of over 65% in size; also: potency is read from the fitted curve at half-maximal effect; as to activity change, negative = inhibition: series mostly up to about 120 µM
Outline: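 Inhibition of CYP2C19 was scored from loss of luminescence in a P450-Glo proluciferin substrate assay, NADPH-started and run 1 h at 37C, with ketoconazole as positive control.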

[13] = target: Cytochrome P450 3A4 (Homo sapiens) (UniProt P08684); assay: Cytochrome P450 Family 3 Subfamily A Member 4 (CYP3A4) small molecule antagonists: luciferase reporter qHTS assay (AID 1671201); also: nearly all actives have a fitted effect of over 50% in size; also: potency is read from the fitted curve at half-maximal effect; as to activity change, negative = inhibition: series mostly up to about 120 µM
Outline: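 P450-Glo CYP3A4 system with proluciferin substrate; compounds preincubated 10 min RT with enzyme-substrate mix, then NADPH regeneration added for 1 h RT. Detection reagent 20 min, luminescence read as relative luminescence units.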

[14] = target: Cytochrome P450 2C9 (Homo sapiens) (UniProt P11712); assay: Cytochrome P450 Family 2 Subfamily C Member 9 (CYP2C9) small molecule antagonists: luciferase reporter qHTS assay (AID 1671198); also: nearly all actives have a fitted effect of over 50% in size; also: potency is read from the fitted curve at half-maximal effect; as to activity change, negative = inhibition: series mostly up to about 120 µM
Outline: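 CYP2C9 activity was measured with a P450-Glo proluciferin substrate. Enzyme–substrate mix was held with compound for 10 min at room temperature, then NADPH regeneration solution was added for 1 h at 37C. Luciferin product was read as luminescence.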

[15] = target: Cytochrome P450 1A2 (Homo sapiens) (UniProt P05177); assay: Cytochrome P450 Family 1 Subfamily A Member 2 (CYP1A2) small molecule antagonists: luciferase reporter qHTS assay (AID 1671199); also: nearly all actives have a fitted effect of over 50% in size; also: potency is read from the fitted curve at half-maximal effect; as to activity change, negative = inhibition: series mostly up to about 120 µM
Outline: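 CYP1A2 turnover of a luminogenic substrate was quantified after 1 h with NADPH regeneration at room temperature. Furafylline served as positive control.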

[16] = target: Acetylcholinesterase (Homo sapiens) (UniProt P22303); assay: Acetylcholinesterase (AChE) small molecule antagonists: fluorescence cell-based qHTS assay (AID 1347398; calls by dose curve; also: nearly all actives have a fitted effect of over 50% in size); settings: Potency: AChE activity
Outline: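 Human SH-SY5Y cells were plated overnight at 37 C, exposed to compound for 30 min at 37 C, 5% CO2, then given acetylthiocholine plus Thiolite Green for 40 min at room temperature; thiocholine fluorescence (Ex/Em 490/520 nm) reports endogenous AChE activity.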

Chain of Cytochrome P450 2C19 (Homo sapiens) (P33261 whole entry, looked up): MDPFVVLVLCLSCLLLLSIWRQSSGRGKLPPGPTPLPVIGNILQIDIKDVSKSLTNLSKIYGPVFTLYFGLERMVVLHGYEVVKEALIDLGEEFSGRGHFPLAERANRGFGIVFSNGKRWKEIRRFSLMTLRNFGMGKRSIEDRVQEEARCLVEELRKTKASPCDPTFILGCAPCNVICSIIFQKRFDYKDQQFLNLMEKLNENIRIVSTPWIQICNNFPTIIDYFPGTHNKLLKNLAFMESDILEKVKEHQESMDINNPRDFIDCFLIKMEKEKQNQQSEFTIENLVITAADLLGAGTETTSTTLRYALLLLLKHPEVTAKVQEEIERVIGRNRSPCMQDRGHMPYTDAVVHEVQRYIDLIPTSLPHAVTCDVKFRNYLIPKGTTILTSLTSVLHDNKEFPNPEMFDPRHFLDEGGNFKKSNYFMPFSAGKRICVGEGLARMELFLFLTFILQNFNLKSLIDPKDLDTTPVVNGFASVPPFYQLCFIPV
Chain of Cytochrome P450 2C9 (Homo sapiens) (P11712 whole entry, looked up): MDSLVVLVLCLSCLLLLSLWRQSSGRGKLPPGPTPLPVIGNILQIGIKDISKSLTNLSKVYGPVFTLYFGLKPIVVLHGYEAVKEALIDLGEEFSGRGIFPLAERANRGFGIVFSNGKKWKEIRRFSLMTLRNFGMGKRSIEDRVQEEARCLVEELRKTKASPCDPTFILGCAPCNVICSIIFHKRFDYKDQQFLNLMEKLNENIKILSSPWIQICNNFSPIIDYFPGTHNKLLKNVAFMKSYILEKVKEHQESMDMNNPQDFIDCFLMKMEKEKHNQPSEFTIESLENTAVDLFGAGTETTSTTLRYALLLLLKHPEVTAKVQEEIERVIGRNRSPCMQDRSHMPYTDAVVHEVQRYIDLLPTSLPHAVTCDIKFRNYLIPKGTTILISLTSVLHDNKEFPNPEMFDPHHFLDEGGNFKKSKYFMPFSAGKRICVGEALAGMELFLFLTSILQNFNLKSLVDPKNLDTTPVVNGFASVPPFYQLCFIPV
Chain of Cytochrome P450 3A4 (Homo sapiens) (P08684 whole entry, looked up): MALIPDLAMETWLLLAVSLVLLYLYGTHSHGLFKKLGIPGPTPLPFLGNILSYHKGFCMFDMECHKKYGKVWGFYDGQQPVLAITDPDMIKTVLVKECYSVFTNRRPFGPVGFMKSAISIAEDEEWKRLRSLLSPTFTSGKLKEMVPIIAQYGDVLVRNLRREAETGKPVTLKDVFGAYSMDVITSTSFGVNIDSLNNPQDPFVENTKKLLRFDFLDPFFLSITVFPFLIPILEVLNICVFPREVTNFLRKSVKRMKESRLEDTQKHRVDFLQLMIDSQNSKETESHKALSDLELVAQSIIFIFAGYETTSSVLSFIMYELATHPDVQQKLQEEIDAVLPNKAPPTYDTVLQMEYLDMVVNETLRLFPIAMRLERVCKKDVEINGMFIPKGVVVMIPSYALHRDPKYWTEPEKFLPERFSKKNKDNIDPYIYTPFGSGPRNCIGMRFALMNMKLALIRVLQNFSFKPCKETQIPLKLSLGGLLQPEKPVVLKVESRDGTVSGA
Chain of Cytochrome P450 2D6 (Homo sapiens) (P10635 whole entry, looked up): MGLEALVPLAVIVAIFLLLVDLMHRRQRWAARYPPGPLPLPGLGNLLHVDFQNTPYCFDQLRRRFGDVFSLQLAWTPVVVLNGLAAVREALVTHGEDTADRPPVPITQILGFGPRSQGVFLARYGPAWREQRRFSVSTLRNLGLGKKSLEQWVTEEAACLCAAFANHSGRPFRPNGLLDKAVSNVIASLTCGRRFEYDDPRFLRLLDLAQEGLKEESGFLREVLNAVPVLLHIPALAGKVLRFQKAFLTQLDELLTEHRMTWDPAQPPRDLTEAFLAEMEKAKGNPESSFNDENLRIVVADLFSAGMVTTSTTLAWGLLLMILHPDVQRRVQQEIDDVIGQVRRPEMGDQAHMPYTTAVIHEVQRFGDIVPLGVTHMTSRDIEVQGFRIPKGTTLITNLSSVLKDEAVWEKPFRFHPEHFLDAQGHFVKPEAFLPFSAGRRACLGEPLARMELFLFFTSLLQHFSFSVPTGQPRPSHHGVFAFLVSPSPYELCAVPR
Chain of Cytochrome P450 1A2 (Homo sapiens) (P05177 whole entry, looked up): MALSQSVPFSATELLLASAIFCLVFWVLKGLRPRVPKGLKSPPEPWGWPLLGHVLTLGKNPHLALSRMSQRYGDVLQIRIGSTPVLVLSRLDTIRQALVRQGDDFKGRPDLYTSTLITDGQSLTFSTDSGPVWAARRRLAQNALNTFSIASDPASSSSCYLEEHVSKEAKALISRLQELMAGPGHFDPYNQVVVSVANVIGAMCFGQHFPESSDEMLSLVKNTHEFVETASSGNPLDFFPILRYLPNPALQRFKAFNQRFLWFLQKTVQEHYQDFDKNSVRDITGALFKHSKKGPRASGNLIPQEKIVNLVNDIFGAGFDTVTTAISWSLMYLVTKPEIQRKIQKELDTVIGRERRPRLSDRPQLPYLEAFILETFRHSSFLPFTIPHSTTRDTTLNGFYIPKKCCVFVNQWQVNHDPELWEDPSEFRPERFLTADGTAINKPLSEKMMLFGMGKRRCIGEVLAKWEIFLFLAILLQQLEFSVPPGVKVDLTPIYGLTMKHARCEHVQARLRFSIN
Chain of Voltage-gated inwardly rectifying potassium channel KCNH2 (Homo sapiens) (Q12809 whole entry, looked up): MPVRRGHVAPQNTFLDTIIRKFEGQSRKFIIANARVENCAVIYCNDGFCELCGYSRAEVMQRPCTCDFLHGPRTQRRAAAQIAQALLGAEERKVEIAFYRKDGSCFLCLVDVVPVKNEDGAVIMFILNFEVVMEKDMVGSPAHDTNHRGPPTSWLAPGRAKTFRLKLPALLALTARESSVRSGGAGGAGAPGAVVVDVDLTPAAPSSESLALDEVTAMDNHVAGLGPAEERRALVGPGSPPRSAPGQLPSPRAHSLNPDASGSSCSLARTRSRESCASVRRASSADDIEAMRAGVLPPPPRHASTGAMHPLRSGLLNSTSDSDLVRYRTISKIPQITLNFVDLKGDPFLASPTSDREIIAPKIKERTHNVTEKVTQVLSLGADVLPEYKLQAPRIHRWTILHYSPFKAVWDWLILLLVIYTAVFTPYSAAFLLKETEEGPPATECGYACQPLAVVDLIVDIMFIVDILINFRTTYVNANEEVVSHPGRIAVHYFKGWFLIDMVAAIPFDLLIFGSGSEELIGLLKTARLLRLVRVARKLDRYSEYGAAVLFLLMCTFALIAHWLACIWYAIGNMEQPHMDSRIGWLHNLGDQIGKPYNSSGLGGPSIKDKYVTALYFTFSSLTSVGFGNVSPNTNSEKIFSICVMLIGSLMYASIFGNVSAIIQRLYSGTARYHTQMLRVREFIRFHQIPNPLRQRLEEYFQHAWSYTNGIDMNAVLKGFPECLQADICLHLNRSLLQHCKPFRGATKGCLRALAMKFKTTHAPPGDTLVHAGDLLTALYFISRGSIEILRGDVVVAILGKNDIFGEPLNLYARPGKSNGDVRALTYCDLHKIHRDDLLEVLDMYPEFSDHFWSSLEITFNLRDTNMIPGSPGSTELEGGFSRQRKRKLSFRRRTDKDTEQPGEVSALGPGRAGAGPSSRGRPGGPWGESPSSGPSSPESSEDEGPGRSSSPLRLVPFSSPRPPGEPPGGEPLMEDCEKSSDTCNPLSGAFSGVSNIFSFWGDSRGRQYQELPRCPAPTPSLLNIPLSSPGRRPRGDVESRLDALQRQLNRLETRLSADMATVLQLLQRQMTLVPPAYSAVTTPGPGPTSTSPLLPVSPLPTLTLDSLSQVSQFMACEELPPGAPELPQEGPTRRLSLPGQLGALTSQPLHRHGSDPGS
Chain of Nuclear receptor subfamily 1 group I member 2 (Homo sapiens) (O75469 whole entry, looked up): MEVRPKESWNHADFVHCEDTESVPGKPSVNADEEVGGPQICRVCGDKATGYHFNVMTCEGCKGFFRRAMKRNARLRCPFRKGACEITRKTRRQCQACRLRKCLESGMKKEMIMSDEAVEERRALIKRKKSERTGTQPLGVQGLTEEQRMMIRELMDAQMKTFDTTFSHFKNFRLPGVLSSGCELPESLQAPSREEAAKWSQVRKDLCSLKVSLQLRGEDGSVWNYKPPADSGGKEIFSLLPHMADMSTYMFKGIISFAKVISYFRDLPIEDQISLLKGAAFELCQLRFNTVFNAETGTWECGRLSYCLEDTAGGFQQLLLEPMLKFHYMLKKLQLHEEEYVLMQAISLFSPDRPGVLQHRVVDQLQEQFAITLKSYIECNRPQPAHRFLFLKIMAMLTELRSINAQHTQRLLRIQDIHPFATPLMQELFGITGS
Chain of Acetylcholinesterase (Homo sapiens) (P22303 whole entry, looked up): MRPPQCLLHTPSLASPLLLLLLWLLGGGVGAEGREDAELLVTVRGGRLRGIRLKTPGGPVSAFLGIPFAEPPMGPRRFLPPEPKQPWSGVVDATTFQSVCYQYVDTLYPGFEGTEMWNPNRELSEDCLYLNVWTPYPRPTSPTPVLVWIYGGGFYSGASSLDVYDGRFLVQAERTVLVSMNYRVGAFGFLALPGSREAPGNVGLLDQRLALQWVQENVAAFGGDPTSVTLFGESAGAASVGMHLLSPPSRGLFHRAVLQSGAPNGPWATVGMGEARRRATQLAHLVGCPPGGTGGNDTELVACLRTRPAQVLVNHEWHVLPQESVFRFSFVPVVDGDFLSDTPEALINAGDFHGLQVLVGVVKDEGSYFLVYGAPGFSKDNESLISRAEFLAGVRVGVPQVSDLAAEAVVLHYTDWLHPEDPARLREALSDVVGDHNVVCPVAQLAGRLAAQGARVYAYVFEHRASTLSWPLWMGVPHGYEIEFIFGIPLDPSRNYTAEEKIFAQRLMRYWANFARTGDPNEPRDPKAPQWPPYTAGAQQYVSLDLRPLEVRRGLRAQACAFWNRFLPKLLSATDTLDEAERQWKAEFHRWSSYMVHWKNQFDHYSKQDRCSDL

## [Cl-].[Cl-].[Cl-].[Fe+3]
[1]
  Potency: inactive
[2]
  Potency: inactive
[3]
  Potency: inactive
[4]
  Potency: inactive
[5]
  Potency: inactive
[6]
  Potency: inactive

## CNC(=O)Oc1cccc2c1OC(C)(C)C2
[1]
  Potency: inactive
[2]
  Potency: inactive
[3]
  Potency: inactive
[4]
  Potency: inactive
[5]
  Potency: inactive
[7]
  Potency: inactive
[8]
  Potency: 726 nM (active) and 89.4 nM (active)
[9]
  Potency: 726 nM (active) and 200 nM (active)
[10]
  Potency: 5.14 µM (active) and 1.59 µM (active)
[11]
  Potency: inactive
[12]
  Potency: 72.5 µM (active)
[6]
  Potency: inactive
[13]
  Potency: inactive

## CCNCC
[1]
  Potency: inactive
[2]
  Potency: inactive
[3]
  Potency: inactive
[4]
  Potency: inactive
[5]
  Potency: inactive
[7]
  Potency: inactive
[11]
  Potency: inactive
[12]
  Potency: inactive
[14]
  Potency: inactive
[15]
  Potency: inactive and 28.3 µM (active)
[6]
  Potency: inactive
[13]
  Potency: inactive

## N#CC(c1ccccc1)c1ccccc1
[1]
  Potency: inactive
[2]
  Potency: inactive
[3]
  Potency: inactive
[4]
  Potency: inactive
[5]
  Potency: inactive
[7]
  Potency: inactive
[8]
  Potency: inactive
[9]
  Potency: inactive
[10]
  Potency: inactive
[11]
  Potency: inactive
[12]
  Potency: 4.48 µM (active) and 5.03 µM (active)
[14]
  Potency: 22.4 µM (active) and 35.6 µM (active)
[6]
  Potency: inactive
[13]
  Potency: inactive

## COc1ccc(CO)cc1
[1]
  Potency: inactive
[2]
  Potency: inactive
[3]
  Potency: inactive
[4]
  Potency: inactive
[5]
  Potency: inactive
[6]
  Potency: inactive

## CCOP(=S)(OCC)SCn1c(=O)oc2cc(Cl)ccc21
[1]
  Potency: inactive
[2]
  Potency: inactive
[3]
  Potency: 73.6 µM (active)
[4]
  Potency: inactive
[5]
  Potency: inactive
[7]
  Potency: 32.9 µM (active) and 34.4 µM (active)
[9]
  Potency: inactive
[10]
  Potency: 8.55 µM (active) and 3.99 µM (active)
[11]
  Potency: 13.5 µM (active) and 25.2 µM (active)
[12]
  Potency: 76.2 nM (active) and 89.4 nM (active)
[14]
  Potency: 1.08 µM (active) and 1.12 µM (active)
[15]
  Potency: 2.7 µM (active) and 3.99 µM (active)
[6]
  Potency: 23.5 µM (active)
[13]
  Potency: 241 nM (active) and 317 nM (active)

## CC(C)CON=O
[1]
  Potency: inactive
[2]
  Potency: inactive
[3]
  Potency: inactive
[4]
  Potency: inactive
[5]
  Potency: inactive
[7]
  Potency: inactive
[8]
  Potency: inactive
[9]
  Potency: inactive
[10]
  Potency: inactive
[11]
  activity change, negative = inhibition: 2.15% [at 23.6 µM] (inactive)
[12]
  Potency: inactive
[14]
  Potency: inactive
[6]
  Potency: inactive
[13]
  Potency: inactive

## Cl
[1]
  Potency: inactive
[2]
  Potency: inactive
[3]
  Potency: inactive
[4]
  Potency: inactive
[5]
  Potency: inactive
[6]
  Potency: inactive

## N#Cc1c(Cl)c(Cl)c(Cl)c(C#N)c1Cl
[1]
  Potency: 12.6 µM (active) and 13.7 µM (active)
[2]
  Potency: inactive
[3]
  Potency: 1.07 µM (active) and 1.72 µM (active)
[5]
  Potency: 23.9 µM (active) and 54.5 µM (active)
[7]
  Potency: 950 nM (active) and 1.93 µM (active)
[8]
  Potency: 15.6 µM (active) and 17.8 µM (active)
[9]
  Potency: inactive
[10]
  Potency: inactive
[11]
  Potency: 34.9 µM (active) and inactive
[12]
  Potency: 17.5 µM (active) and 22.4 µM (active)
[14]
  Potency: 5.53 µM (active) and 5.64 µM (active)
[15]
  Potency: 984 nM (active) and 1 µM (active)
[6]
  Potency: inactive
[13]
  Potency: 984 nM (active) and 1.26 µM (active)

## CCN(CC)C(=O)C(C)Oc1cccc2ccccc12 (configuration not stated)
[1]
  Potency: inactive
[2]
  Potency: inactive
[4]
  Potency: inactive
[5]
  Potency: inactive
[7]
  Potency: 7.76 µM (active) and 864 nM (active)
[8]
  Potency: inactive
[9]
  Potency: inactive
[16]
  Potency: inactive
[10]
  Potency: inactive
[11]
  Potency: inactive
[12]
  Potency: 1.01 µM (active) and 633 nM (active)
[14]
  Potency: 11.4 µM (active) and 35.6 µM (active)
[15]
  Potency: 14.3 µM (active) and 28.3 µM (active)
[6]
  Potency: inactive
[13]
  Potency: 6.33 µM (active)

## O=P(OCCCl)(OCCCl)OCCCl
[1]
  Potency: inactive
[2]
  Potency: inactive
[3]
  Potency: inactive
[4]
  Potency: inactive
[5]
  Potency: inactive
[7]
  Potency: inactive and 19.3 µM (active)
[8]
  Potency: inactive
[9]
  Potency: inactive
[10]
  Potency: inactive
[11]
  Potency: inactive
[12]
  Potency: 70.4 µM (active)
[15]
  Potency: 35.3 µM (active) and 35.6 µM (active)
[6]
  Potency: inactive
[13]
  Potency: inactive

## CC1(C)Cc2cccc(O)c2O1
[1]
  Potency: inactive
[2]
  Potency: inactive
[3]
  Potency: inactive
[4]
  Potency: inactive
[5]
  Potency: inactive
[7]
  Potency: inactive
[8]
  Potency: inactive
[9]
  Potency: inactive
[10]
  Potency: inactive
[11]
  Potency: inactive
[12]
  Potency: inactive
[14]
  Potency: inactive
[6]
  Potency: inactive
[13]
  Potency: inactive

— PubChem BioAssay (Tox21)
